Potency and affinity values are given separately. A number with no mark means an inactive call. No rule for the calls is given here.
experiment: HEK293 cell cytotoxicity, dose response, cytotoxicity control, dry powder samples (AID 720567); details: plate reader; series mostly up to 15 µM; activity change, negative = cytotoxicity: at the top concentration

Row | Compound | activity change, negative = cytotoxicity [%]
1 | COc1ccccc1OCC(=O)NNC(=O)c1ccoc1C | -0.78
2 | Brc1ccc(CSc2nnc(-c3ccccc3)o2)cc1 | -7.34
3 | COc1ccccc1-c1nnc(SCc2ccccc2)o1 | 3.21
4 | Nc1nc(=S)c2ncn([C@@H]3O[C@H](CO)[C@@H](O)[C@H]3O)c2[nH]1 | -93.6
5 | CCN(CC)CCCNc1nc2cc(OC)c(OC)cc2c2nc(-c3ccccc3)nn12 | -12.8
6 | O=C(Cc1ccccc1)c1nnc(-c2ccccc2)o1 | 77
7 | Cc1cnc(NC(=O)c2cc(S(=O)(=O)N(C)C)ccc2N2CCCC2)s1 | 32.1
8 | CC(=O)c1cccc(NC(=O)CSc2ncc(C(=O)Nc3ccccc3)c(=O)n2C)c1 | -4.7
9 | COc1cc(-c2nnc(SCC3(c4ccc(Br)cc4)OCCO3)o2)cc(OC)c1OC | 18.2
10 | Cc1cc(=O)[nH]c(N/N=C/c2cc(C)n(CC(F)(F)F)c2C)n1 | -27.8
11 | CC(=O)N1CCC(=O)c2cc3ccccc3cc21 | 13.5
12 | COc1ccc(-c2nnc(SCc3ccccc3)o2)cc1 | -8.12
13 | CCN(CC)CCC(=O)Nc1cccc2c1C(=O)c1ccccc1C2=O | -5.32
14 | Cc1cc(C)nc(/N=C(\N)Nc2ccc(OCc3ccccc3)cc2)n1 | -3.13
15 | CCOc1ccc(S(=O)(=O)NCc2ccccn2)cc1NC(=O)c1ccccc1F | -25
16 | CCCCOc1ccccc1C1CC(=O)NC2=C1C(=O)CCC2 (stereo not drawn) | -19.1
17 | O=C1CCNc2cc3ccccc3cc21 | -12
18 | Cc1ccc(C(=O)c2cc([N+](=O)[O-])ccc2N2CCOCC2)cc1C | -18.1
19 | CCOC(=O)c1ccc(Oc2cc(C)nc(SC)n2)cc1 | -26.2
20 | CCN(CC)CCOc1ccc2c(c1)C(=NNC(=O)c1ccccn1)c1cc(OCCN(CC)CC)ccc1-2 | -8.53
21 | COc1ccc2c(COC(=O)c3cccc(S(=O)(=O)NCC(C)C)c3)cc(=O)oc2c1 | -5.18
22 | CCCNS(=O)(=O)c1cccc(C(=O)OCc2cc(=O)oc3cc(OC)ccc23)c1 | -7.85
23 | Cc1ccc(/C=N/NC(=O)C2COc3ccccc3O2)s1 (stereo not drawn) | -6.12
24 | COc1ccccc1CSc1nnc(-c2ccccc2)o1 | -20
25 | O=C1CCN(Cc2ccccc2)c2cc3ccccc3cc21 | 47.8
26 | Cc1[nH][nH]c(=O)c1C(c1ccc(-c2ccc(Cl)c(Cl)c2)o1)c1c(C)[nH][nH]c1=O | 9.38
27 | Cc1ccc(Oc2ccc(S(=O)(=O)N3CCOCC3)cc2C(N)=O)c(-n2nc3ccccc3n2)c1 | -27.3
28 | COc1cc(Nc2c3c(nc4ccccc24)CCCC3)cc(OC)c1OC | 3.16

— PubChem BioAssay AID720567 (Broad Institute, 2013)
